The compounds below were run against Hexose transporter 1 (Plasmodium falciparum) (UniProt O97467) (assay: ST_JUDE_LEISH: Cytotoxicity at 2uM final concentration against transgenic Leishmania Mexicana promastigotes LmPfHT that are glucose transport deficient and complemented with the Plasmodium falciparum hexose transporter. Activity is measured by DNA content using SYBR green in vitro).
Format: functional
`Cc1ccc2c(N/N=C/c3ccccc3[N+](=O)[O-])cc(C)nc2c1` gave an inhibition of -5.28%.
`COc1c(C2=CCN(CCCCNC(=O)c3ccc(-c4ccc(C#N)cc4)cc3)CC2)c(C)cc2c1C(C)(C)CCC2(C)C` showed an inhibition of 2.18%.
Work on `COc1ccc2ccccc2c1CON1C(=N)N=C(N)NC1(C)C` yielded an inhibition of 1.46%.
For `Cc1cc(OCCCN2CCCCC2)ccc1NC(=O)COc1ccc(Cl)cc1C(=O)c1cc(Cl)cc(C#N)c1`, the inhibition was 19.1%.
Compound `COc1ccc2nccc([C@@H](O)CN3CCC(NC(=O)/C=C/c4ccc(F)c5ccccc45)CC3)c2c1` has an inhibition of 5.8%.
With `C=CCN(C(=O)c1ccc(Cl)c([N+](=O)[O-])c1)c1nc(-c2ccccc2)cs1` the inhibition was 9.45%.
Compound `Cc1ccc(O)cc1Nc1ccnc2cc(-c3ccccn3)ccc12` has an inhibition of 4.26%.
`C[C@@H](CC1CCCCC1)NCc1cccc(NS(=O)(=O)c2ccc(O)c(-c3ccno3)c2)c1` showed an inhibition of 8.37%.
For `Cc1cc(Cl)c(S(=O)(=O)N(C)c2ccccc2)cc1OCC(=O)NC1CCCCC1`, the inhibition was 1.38%.
In the case of `N#Cc1ccc(-c2cnc3ccc(NCc4ccc(S(N)(=O)=O)cc4)nn23)cc1`, the inhibition is reported as 1.16%.
For `CNC(=O)CNC(=O)COc1cccc2ccccc12`, the inhibition was 1.21%.
For `CCc1ccc(C2CCN(CCCCNC(=O)c3ccc(NC(=O)c4ccc(Cl)cc4)cc3)CC2)c(OC(C)=O)c1`, the inhibition was 3.47%.
Compound `CC(C)c1ccc(NC(=O)N[C@H]2CCN(CCCCCNC(=O)/C=C/c3ccc(Cl)c(Cl)c3)C2)cc1` has an inhibition of -3.46%.
Compound `CC(C)[C@@H](NC(=O)NC1CCC(CCN2C3CCC2CC(OC(=O)C(CO)c2ccccc2)C3)CC1)C(O)(c1ccccc1)c1ccccc1` (some centres undefined) has an inhibition of 8.36%.
